# Sampled rows, rich in hits. Any-hit rate of the full collection: about 5.9%.
# ATXN2 expr inh – Primary qHTS for Inhibitors of ATXN expression | 360,000 tested, 0.72% active | HEK-293 ATXN2-luciferase reporter, luminescence, 24 h | AID 1745845, 2022 | Potency, µM (titrated, usually from 57 µM), without a hit: top-dose activity change, negative = inhibition, usual class: inhibitors; further: on the % scale 0 is the no-effect control and ±100 the full control effect; nearly all actives have a fitted effect of over 55% in size
#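 qHTS (up to 57 uM final) was run with 24 h compound exposure of reporter cells at 37 °C. Each well was multiplexed: SteadyGlo luminescence measured ATXN2-luciferase expression after a fluorogenic Gly-Phe-AFC viability readout (25 uM final).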
# KB-V1 MDR tox – qHTS assay for MDR1-selective chemotherapeutics: Primary screen using the drug-selected MDR subline cells KB-V1; KB-V1 MDR cells viability, CellTiter-Glo, 72 h; 400,000 tested, 3.4% active; AID 1347076, 2019; Potency, µM (doses to about 46.1 µM), most hits filed as cytotoxic; further: on the % scale 0 is the no-effect control and ±100 the full control effect; nearly all actives have a fitted effect of over 60% in size
#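 Compound-treated KB-V1 multidrug-resistant cells, 72 h, 37 degrees C; viability by CellTiter-Glo. Fitted qHTS curves give the values.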
# HepG2 tox – qHTS for Inhibitors of TGF-b: Cytotox Counterscreen | 410,000 tested, 0.76% active | AID 588856, 2011 | HepG2 CAGA-GFP viability, ATP luminescence, 18 h | Potency, µM (series often up to 46.1 µM), for inactives: at the highest dose activity change, negative = cytotoxicity, most hits filed as cytotoxic
#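 CellTiter-Glo luminescence gave cytotoxicity after 18 hours at 37 degrees C. The cells were HepG2 CAGA-GFP in 1% FBS DMEM, stimulated with 500 pg/mL TGF-beta after compound addition. %Activity was normalised to no-cell wells (complete cell-killing) and DMSO (no toxicity), and curves were fitted and classified.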
# TGFb SMAD3 inh – qHTS for Inhibitors of TGF-b; Potency, µM (series often up to 46.1 µM), without a hit: at the highest dose activity, negative = inhibition, hits mostly inhibitors; HepG2 CAGA-GFP TGF-b/SMAD3 reporter, GFP fluorescence, 18 h; TGF-beta stimulated, 500 pg/mL final; 410,000 tested, 1.2% active; further: on the % scale 0 is the no-effect control and ±100 the full control effect; nearly all actives have a fitted effect of over 65% in size
#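 Read-out: total well GFP (ex488/em500-530) summed from mean per-cell fluorescence. Cells: HEPG2 CAGA-GFP, 1% FBS DMEM, 18 h at 37 degrees C with 500 pg/mL final TGF-beta. Unstimulated wells served as the full-inhibition control; stimulated DMSO wells = 0%.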
# KB-3-1 cytotox – qHTS assay for MDR1-selective chemotherapeutics: Primary screen using the parental adenocarcinoma cell KB-3-1; KB-3-1 viability, CellTiter-Glo ATP luminescence, 72 h; Potency, µM (top dose mostly 46.1 µM), hits mostly cytotoxic; 400,000 tested, 1.4% active; AID 1347075, 2019; further: on the % scale 0 is the no-effect control and ±100 the full control effect; nearly all actives have a fitted effect of over 60% in size
#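 Cytotoxicity in the drug-sensitive parental line KB-3-1 was scored as loss of CellTiter-Glo luminescence following 72 h incubation with compound. Values come from curve fitting of normalized concentration-response data.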
# S2 tox – Viability Counterscreen for Primary qHTS for Inhibitors of ATXN expression. Potency, µM (top dose mostly 56.7 µM), actives largely listed as cytotoxic. S2 cells (HEK-293 line with an ATXN2-luciferase reporter) viability, CellTiter-Fluor protease fluorescence, 24 h. 400,000 tested, 0.49% active. AID 651635, 2014; further: nearly all actives have a fitted effect of over 40% in size
# Numbers without * were called inactive; i = inactive; ? = inconclusive; / = not tested or not shown. The call rests on the fitted dose curve; in most records, active means well fitted curve in the direction sought with a large enough effect; inconclusive means small, poorly fitted or top-dose-only effect, or another doubt; inactive means no such curve, though single readings can be large; an effect the other way counts as inactive or inconclusive. Potency means the concentration at half of the fitted maximal effect.
SMILES,ATXN2 expr inh,KB-V1 MDR tox,HepG2 tox,TGFb SMAD3 inh,KB-3-1 cytotox,S2 tox
Cc1ccc(-c2csc3ncnc(N4CCc5ccccc5C4)c23)cc1,-5.6%,?,24.5%,-2.4%,i,i
CCOC(=O)c1cnc2ccccc2c1NCCc1ccc(OC)c(OC)c1,?,i,-47.2%,?,i,?
Cc1cc(C)cc(NC(=O)Cn2nnc(-c3ccccc3F)n2)c1,/,/,-17.7%,-13.0%,/,/
OCCSc1ncnc2c1oc1ccccc12,2.6%,i,-1.0%,-3.0%,i,i
COc1ccc(NC(=O)Nc2nc(C(N)CC(C)C)cs2)cc1 (stereo not given),-35.6%,i,-44.6%,?,i,i
CC1(C)Cc2cccc(OCC(=O)NCc3ccc(F)cc3)c2O1,-3.3%,14.6µM*,-1.4%,-8.1%,i,i
CCCCc1c(-c2ccc(F)cc2)ncn1CCc1ccccc1OC,?,11.6µM*,/,/,?,/
CC(=O)c1ccc(NC(=O)Cn2c(=O)oc3cc(S(=O)(=O)N4CCCCC4)ccc32)cc1,-0.8%,i,-1.1%,1.8%,i,i
O=C(NCc1ccc(Cl)cc1)N1CCN(Cc2ccccc2)CC1,/,16.4µM*,4.5%,-14.1%,?,i
CN(CC(=O)NC1CCN(Cc2ccccc2)CC1)S(=O)(=O)c1ccc(Br)s1,-21.6%,?,-11.2%,-7.5%,23.1µM*,i
CCCn1c(SCc2ccccn2)nc2c1c(=O)n(C)c(=O)n2C,-5.4%,?,4.3%,-5.3%,i,i
N#CC1(c2ccc(NC(=O)c3ccccc3F)cc2)CCCC1,70.9%,23.1µM*,-26.4%,?,?,i
CCc1ccc(CNC(=O)C(C)n2ccc3cc(S(=O)(=O)N4CCCCCC4)ccc32)cc1 (stereo not given),-9.3%,i,-20.8%,-14.2%,i,?
NC(=O)[C@@H]1CCCN1C(=O)CCN1Cc2ccccc2OC(c2ccccc2F)C1 (stereo not given in full),/,/,/,/,/,i
Cn1nc(C(C)(C)C)cc1NC(=O)Nc1cc(Cl)cc(Cl)c1,-36.9%,i,15.8µM*,?,i,i
CCCC[C@@H]1CCCO[C@@](C(=O)NCc2ccc(S(C)(=O)=O)cc2)(C(F)(F)F)C1,/,/,-26.5%,?,/,/
CC(=O)Nc1nnc(SCc2ccccc2F)s1,50.5%,?,1.8%,-14.2%,i,i
CCCCc1ccc(NC(=S)NCCc2ccc(F)cc2)cc1,-8.9%,?,-105.4%,15.8µM*,i,i
CCN(CC)c1ccc(-n2c(C)c(C(C)=O)c(C(C)=O)c2C)cc1,-16.4%,18.4µM*,-30.6%,-0.3%,?,?
CC(C)Cn1cnc2c(c(-c3ccccc3)c(-c3ccccc3)n2Cc2ccco2)c1=N,-37.7%,?,12.6µM*,?,?,?
COCc1c(C(=O)N2CCN(C3CCCCC3)CC2)cnn1-c1ncc(C)c(-c2cccs2)n1,/,/,/,/,/,i
O=C(CSc1nnc(Cc2ccccc2)n1Cc1ccco1)NC12CC3CC(CC(C3)C1)C2,-17.9%,i,-25.4%,?,i,?
Cn1c(CNc2ccc(Cl)cc2)nc2ccccc21,69.0%,20.6µM*,-8.3%,-33.5%,i,i
CCOC(=O)C1CCN(C(=O)C2COc3ccccc3C2)CC1 (stereo not given),-0.2%,i,-9.9%,-26.1%,i,i
COc1ccccc1CNC(=O)C1CCN(Cc2nc(-c3ccc(OC)c(OC)c3)oc2C)CC1,-1.6%,i,-2.0%,-4.2%,i,i
SMILES,ATXN2 expr inh,KB-V1 MDR tox,HepG2 tox,TGFb SMAD3 inh,KB-3-1 cytotox,S2 tox
C=CCN(C(=O)Cc1cccs1)c1nc(-c2ccc(S(C)(=O)=O)cc2)cs1,34.7%,?,-40.0%,27.8%,?,i
O=C(Nc1nc(-c2cccs2)c(-c2cccs2)s1)C1(c2ccccc2)CC1,-10.4%,18.4µM*,-23.5%,1.1%,i,i
Cc1nn2c(-c3ccncc3)nnc2c2ccccc12,-6.7%,i,-1.3%,?,i,?
O=C(c1nn(Cc2ccccc2)c(=O)c2ccccc12)N1CCN(c2ccccn2)CC1,-12.1%,2.31µM*,-14.3%,0.0%,i,i
O=C(N/N=C/c1c[nH]c2ccccc12)c1cc(-c2ccc(-c3ccccc3)cc2)n[nH]1,?,16.4µM*,-75.9%,?,?,/
O=S(=O)(NCc1ccc(F)cc1)c1ccc2[nH]c3c(c2c1)CCCCC3,-17.3%,i,-62.4%,?,i,i
S=c1[nH]cc(-c2ccccc2)n1-c1ccccc1Cl,18.3%,13µM*,-0.6%,0.1%,i,i
Cn1c(NCCOc2ccccc2Cl)nc2cc(-c3ccc(F)cc3)sc2c1=O,14.5%,i,-31.3%,-14.4%,i,i
COc1ccc(OC)c(NC(=O)c2cc3n(n2)C(C(F)(F)F)CC(c2ccc4c(c2)OCO4)N3)c1 (stereo not given),?,11.6µM*,-35.1%,12.1%,?,i
CCn1c(=O)c2c(nc(SCc3ccccn3)n2C)n(C)c1=O,9.4%,14.6µM*,-3.4%,8.2%,?,i
COc1ccccc1NC(=O)CSc1nc2ccccc2c(=O)n1CCC(=O)NC1CCCCC1,-3.0%,i,-5.7%,6.6%,i,i
COc1cc(N2C(=O)CSC23C(=O)N(Cc2cccc(F)c2)c2ccccc23)cc(OC)c1OC (stereo not given),-17.4%,i,-11.1%,6.5%,i,i
COC(=O)C1CCN(CC(=O)Nc2cc(C)c3c(=O)oc4ccccc4c3n2)CC1,-0.4%,i,-1.6%,0.8%,i,i

# High-throughput results deposited in PubChem by National Center for Advancing Translational Sciences (NCATS).
